Several values for one entry are separate records, joined by “and”; a condition that tells them apart may be missing. Equal values may be shown once.
Assay: qHTS of Nrf2 Activators: Hit Validation in NQO-1 Induction Assay
Conditions: Hepa1c1c7 cells, NQO1 mRNA qPCR, 24 h; at 1 µM; stronger effect = higher value;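 active = relative NQO1 transcription at 1 µM of 250% or more; inconclusive = relative NQO1 transcription between 200% and 250%; inactive = relative NQO1 transcription under 200%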
Text: Many diseases have some form of oxidative stress injury and ties to inflammation, causing a host of problems for the patient. The antioxidant response element (ARE) plays an important role in alleviating the harmful effects of oxidative stress. The antioxidant response element (ARE) is a transcriptional regulatory element involved in the activation of genes coding for a number of antioxidant proteins and detoxifying enzymes. These enzymes work in concert to protect tissues from oxidative insults and chemical toxicities in human hepatocytes and immune cells. The protective effects of ARE activation are primarily triggered through Nrf2 (NF-E2-related factor) binding to and activating AREs. It is known that Nrf2 controls the production of over 250 antioxidant and detoxification proteins (Hu et al., 2006), thereby protecting tissues by increasing cellular antioxidant content and suppressing inflammatory signaling pathways. The transcription factor Nrf2 is a central link between oxidative chemicals, such as phenolic antioxidants and electrophilic compounds, and the activation of ARE. Nrf2 levels are constitutively low as a consequence of its interaction with Keap1, which targets its degradation (Zipper and Mulcahy, 2002). Electrophiles react with key cysteine residues in Keap1, releasing Nrf2 and allowing its translocation to the nucleus. Once within the nucleus, Nrf2 complexes with coactivators such as p300, and binds to the AREs to induce gene transcription of cytoprotective enzymes, resulting in the prevention of toxicity. Activation of Nrf2 protects tissues by increasing cellular antioxidant content and suppressing inflammatory signaling pathways. Identifying novel and potent Nrf2 activators by using the AREc32 cell line to detect ARE activation by small molecules will lead to the identification and development of probes to study protective pathways in multiple tissues. These specific probes are essential to study the ARE pathway, and eventually to determine whether this pathway does activate genes that could protect against a host of diseases, including cardiovascular diseases, obesity, diabetes, Alzheimer's, and Parkinson's disease. This project's aim is to identify novel and potent Nrf2 activators by using the AREc32 cell line to detect ARE activation by small molecules, which will lead to the identification and development of probes to study the ARE pathway. Compounds that were identified in the primary screen were tested in this secondary assay to assess whether a hit also activates Nrf2 transcription of the target gene NQO-1. NIH Chemical Genomics Center [NCGC] NIH Molecular Libraries Probe Centers Network [MLPCN] MLPCN Grant: DK081461 Assay Submitter (PI): Curtis Klaassen, University of Kansas Medical Center
Hepac1c7 cells were seeded into 24-well plates at a density of 30,000 cells/well in 1 mL complete media per well and cultured overnight to allow attachment. Cells were treated the next day with compounds (1 uM)or positive control for 24 h. Total RNA samples were then isolated by using RNAzol B reagent (Tel-Test, Inc., Friendswood, TX) according to the manufacturer's protocol. Total RNAs were reverse-transcribed into cDNA by High Capacity cDNA Archive Kits (Applied Biosystems, Foster City, CA) and the resulting cDNA was used for real-time PCR analysis using SYBR(R) Green PCR Master Mix in a 7900HT Fast Real-Time PCR System.

Relative NQO1 transcription, inactive:
COc1ccccc1NC(=O)c1cc(Cl)nc2ccccc12 79%
O=C(Nc1cccc2ncccc12)c1ccc(Cl)cc1 136%
Cc1nc(NCc2ccco2)nc2c1C(=O)CC(C)C2 (stereo not given) 175%
Clc1ccc2c(NCc3ccccn3)ncnc2c1 83%
O=C(Nc1ncnc2sc3c(c12)CCCCC3)c1ccco1 163% and 137%
O=C(Nc1ncnc2sc3c(c12)CCC3)c1ccco1 175%
CS(=O)(=O)c1nc(S(=O)(=O)c2ccc(Cl)cc2)c(N2CCOCC2)s1 129%
COc1ccc(NC(=O)c2cc(-c3ccco3)on2)c(OC)c1 75%
COC(=O)c1c(NC(=O)c2ccccc2)sc(C(N)=O)c1C 60%
COc1ccc(NC(=O)c2cc(-c3cccs3)on2)c(OC)c1 129%
